High-throughput results as filed in PubChem BioAssay.
Most compounds without a hit are left out; they make up all but 2.9% or so of the library.
B2AR arrestin – qHTS assay of beta-arrestin-biased ligands of beta2-adrenergic receptor; beta-arrestin recruitment to beta2AR, cell-based reporter; Beta-2 adrenergic receptor (Homo sapiens), P07550; actives 0.02% (n = 330,000); Potency, µM (series often up to 46.1 µM), for inactives: top-dose activation, actives largely listed as activators; active means well fitted activation curve with a large enough effect; inconclusive means small, poorly fitted or top-dose-only effect;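 further: potency means the concentration at half of the fitted maximal effect; 0% = DMSO controls and full agonism = EC100 isoproterenol or metaproterenol; nearly all actives have a fitted effect of over 65% in size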
DRD3 antagonist – qHTS of D3 Dopamine Receptor Antagonist: qHTS | D(3) dopamine receptor (Homo sapiens), P35462 | D3R cells, DiscoveRx beta-arrestin luminescence, antagonist mode; active compounds read low | max response, negative = inhibition, % | actives 2.5% (n = 360,000) | AID 652054, 2013; in the data active means max response below about -50%; inconclusive means no clear call, values can overlap the other calls; further: on the % scale 0 is the no-effect control and ±100 the full control effect
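Cells expressing the human receptor were seeded at 1500 cells/well, incubated overnight at 37 degrees C in 5% CO2, then exposed to library compounds with dopamine controls for 90 minutes at 37 degrees C before luminescent detection.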
D3 ag – qHTS of D3 Dopamine Receptor Agonist: qHTS; actives 0.58% (n = 410,000); max activation, %; AID 652048, 2013; D3R DiscoveRx beta-arrestin cells, luminescence, 90 min; in the data active means max activation above about 30%; further: 0% is about no effect
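Agonist mode: compounds and dopamine controls were applied to plated cells for 90 min at 37 degrees C after an overnight attachment at 1500 cells/well. Luminescent read-out followed 30 - 60 minutes at room temperature with DiscoveRx detection reagent.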
TSHR antagonist – Antagonists of the Thyroid Stimulating Hormone Receptor: HTS campaign. TSHR-expressing cells, TSH-stimulated cAMP HTRF, 2 h; active compounds read low. actives 0.2% (n = 330,000). activity change, negative = inhibition, % at 11.5 µM. Thyrotropin receptor (Homo sapiens), P16473;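 active means activity change below a set negative limit, meaning inhibition stronger than a set level, cut at about -70% in these data; inconclusive means activity change between two set negative limits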; further: on the % scale 0 is the no-effect control and ±100 the full control effect
Target sequence (P16473 whole entry, looked up): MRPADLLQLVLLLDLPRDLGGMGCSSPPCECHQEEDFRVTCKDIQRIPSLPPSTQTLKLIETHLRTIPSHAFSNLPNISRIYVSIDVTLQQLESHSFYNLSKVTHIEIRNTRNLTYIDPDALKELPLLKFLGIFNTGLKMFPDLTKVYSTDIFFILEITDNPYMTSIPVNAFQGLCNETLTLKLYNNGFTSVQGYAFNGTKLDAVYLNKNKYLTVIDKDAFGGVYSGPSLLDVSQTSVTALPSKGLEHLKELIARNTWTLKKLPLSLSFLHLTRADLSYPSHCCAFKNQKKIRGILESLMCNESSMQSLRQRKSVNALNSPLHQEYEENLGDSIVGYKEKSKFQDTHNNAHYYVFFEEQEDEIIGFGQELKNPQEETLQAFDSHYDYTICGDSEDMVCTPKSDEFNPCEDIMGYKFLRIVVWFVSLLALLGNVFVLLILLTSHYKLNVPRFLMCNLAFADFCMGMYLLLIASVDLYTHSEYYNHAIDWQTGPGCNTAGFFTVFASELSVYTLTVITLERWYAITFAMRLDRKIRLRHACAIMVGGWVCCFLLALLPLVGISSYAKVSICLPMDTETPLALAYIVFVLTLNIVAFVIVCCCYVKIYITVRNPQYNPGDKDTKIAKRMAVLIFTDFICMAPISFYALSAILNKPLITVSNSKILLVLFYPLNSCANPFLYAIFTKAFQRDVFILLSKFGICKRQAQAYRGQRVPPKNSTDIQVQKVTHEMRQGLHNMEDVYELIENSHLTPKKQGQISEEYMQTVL
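Read-out is FRET at 665 nm (cryptate excitation 337 nm) from a cryptate-tagged anti-cAMP antibody, competed by cell cAMP against cAMP-d2. Compounds are tested on freshly harvested TSHR cells challenged with 4nM TSH (EC80) for 2 hours at 37 deg C.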
* hit, by the source's call; ? = inconclusive; . = not tested or not shown.

SMILES	B2AR arrestin	DRD3 antagonist	D3 ag	TSHR antagonist
Cn1nnnc1SCC(=O)NNC(=O)c1ccc(F)cc1	0%	-57*	-3	3
CC(NC(=S)NCCc1ccccc1)C(c1cccs1)N1CCN(Cc2ccccc2)CC1 (centres undefined)	0%	-79*	-13	19
CCOC(=O)COc1c(OC)cc(Cl)cc1C1Nc2ccccc2C(=O)N1c1ccc(F)cc1 (centres undefined)	-1%	-6	3	13
O=C(NCCNC1CCC(c2ccccc2)CC1)c1cccs1 (centres undefined)	0%	-54*	-11	1
COc1ccc(N2CC(NC(=O)C3CCCCC3)CC2=O)cc1OC (centres undefined)	.	.	7	.
COc1ccccc1N1CCN(C(=O)c2ccc(CSc3ccccc3)cc2)CC1	0%	6	2	1
CN1C2CCC1/C(=C\c1ccc(F)cc1)C(=O)/C2=C/c1ccc(F)cc1	3%	?	0	3
COc1ccc(OC)c(NC(=O)C2CCN(S(=O)(=O)c3c(C)noc3/C=C/c3ccc(C)cc3)CC2)c1	.	.	-12	.
COc1cccc(CNC(=O)C(Cc2ccccc2)NS(=O)(=O)c2ccc3c(c2)CCN3C(C)=O)c1 (centres undefined)	.	.	2	.
O=C1c2ccccc2NC(c2cccc(F)c2)N1Cc1ccco1 (centres undefined)	0%	-61*	-25	-14
COCCN(C(=O)COC(=O)/C=C/c1ccc(OC)c(OC)c1)c1c(N)n(Cc2ccccc2)c(=O)[nH]c1=O	-1%	-69*	-3	-2
O=C(N/N=C/c1cc([N+](=O)[O-])ccc1O)C1CC1	0%	-86*	-27	-12
CC(=O)Nc1cccc(NC(=O)/C=C/c2ccc(S(=O)(=O)N3CCOCC3)cc2)c1	0%	13	-7	2
COc1ccc(-n2c(=O)c3sc4ccccc4c3n(Cc3ccccc3)c2=O)cc1	.	.	7	.
CCC(=O)c1ccc(OCC(O)CN2CCN(C(c3ccccc3)c3ccccc3)CC2)cc1 (centres undefined)	-1%	-88*	-62	3
CCOC(=O)C1(C)CCCN(C(=O)c2cccc(OC(F)(F)F)c2)C1 (centres undefined)	.	?	-11	.
CC1CCC(NC(=O)Cn2c3c(c(-c4ccccc4Cl)cc2=O)CCC3)CC1 (centres undefined)	0%	-77*	-12	-18
Cc1ccc(NC(=O)c2ccc(-n3cccn3)c([N+](=O)[O-])c2)cc1	0%	-53*	-8	-4
O=S(=O)(/N=C(/Nc1cc(N2CCOCC2)ncn1)c1ccccc1)c1ccccc1	-1%	2	5	-3
O=C(COc1cccc2cccnc12)Nc1ccccc1	0%	-17	-7	17
Cc1ccccc1OC1(C)CCN(Cc2ccc(-c3ccccn3)cc2)C1 (centres undefined)	.	-75*	-9	.
Cc1cc(C)c2c(n1)sc1c(=O)n(Cc3ccccc3Cl)nnc12	0%	-51*	3	-10
CSCc1cc(N(C)c2ccccc2)nc(-c2ccccn2)n1	-1%	-75*	-11	-6
Cc1cccc(Cn2c(=O)n(-c3ccc(Cl)c(Cl)c3)c(=O)c3c(C)c(C)sc32)c1	.	.	-5	.
O=C(c1ccc2ccccc2c1)N1CCN(Cc2ccccc2)CC1	0%	-86*	-18	2
SMILES	B2AR arrestin	DRD3 antagonist	D3 ag	TSHR antagonist
CCn1cc(C(=O)NCCc2ccc(OC)c(OC)c2)c(=O)c2cc(S(=O)(=O)N3CCC(C)CC3)ccc21	.	.	-5	.
O=C1NCN(C2CCCCC2)CN1	.	4	9	.
Cc1ccc(NC(=O)COC(=O)CCc2c(C)nc3ncnn3c2C)cc1	0%	-12	32*	11
Cc1[nH]oc(=O)c1N=Nc1ccc2[nH]c(=O)[nH]c2c1	.	-66*	7	.
COC(=O)[C@]12CCCCC=C1N(Cc1ccc3c(c1)OCO3)C(=O)[C@H](CC(=O)NCCCCc1ccccc1)C2	.	-12	-5	.
CCOc1ccccc1C(=O)NCCCN1CCN(CCCNC(=O)c2ccccc2OCC)CC1	0%	-53*	-3	-2
O=C1NCCCC1C(=O)N/N=C/c1cc([N+](=O)[O-])ccc1O (centres undefined)	0%	0	-12	3
Cc1cccc(C(=O)NNc2ncnc3c2cnn3-c2ccc(C)cc2C)c1	.	.	-16	.
Cc1[nH]nc2nc(SCC(=O)NCC3CCCO3)n(-c3ccc(Br)cc3)c(=N)c12 (centres undefined)	-1%	-50*	6	-6
CC(CCc1ccc(O)cc1)NCCC(c1ccccc1)c1ccccc1 (centres undefined)	-1%	?	2	20
CCc1ccccc1NC(=S)N(CCN(C)C)C(C)c1ccco1 (centres undefined)	0%	-146*	-4	16
CCCN(c1ccccc1CC)S(=O)(=O)c1ccc2c(c1)CC(C)N2C(=O)C1CC1 (centres undefined)	.	.	9	.
Cc1cc(C(F)(F)F)c2c(N)c(C(=O)Nc3c(Cl)cccc3Cl)sc2n1	.	.	-6	.
O=C(NCCc1ccccc1)c1cc(Sc2cccc(Cl)c2)nc2ccccc12	.	.	5	.
COc1ccccc1CN(Cc1ccco1)c1cnc(S(C)(=O)=O)nc1C(=O)Nc1ccccc1Cl	.	.	0	.
COc1cc(CN2CCN(S(=O)(=O)c3ccccc3)CC2)cc(OC)c1OC	0%	19	7	-10
CNc1sc(C(=O)c2ccc(F)cc2)c(N)c1-c1nc2ccccc2s1	7%	-76*	-42	-10
Cc1cc(C)cc(NC(=O)CN2C(=O)c3ccccc3Sc3ncccc32)c1	.	.	-7	.
CC(CCc1ccc(O)cc1)NCc1ccc(Br)cc1 (centres undefined)	1%	18	80*	19
CCOC(=O)N1CCN(c2cc(NCCC(=O)O)c3c4c(onc24)-c2ccccc2C3=O)CC1	0%	-77*	-7	-25
CCOC(=O)C1(CC2CC2)CCN(Cc2ccc3cccc(F)c3n2)CC1	0%	-96*	-19	-5
CCCCOC(=O)c1ccc(NS(=O)(=O)c2c(C)nc3scc(C)n3c2=O)cc1	.	.	36*	.
CCCCO	.	.	68*	.
CCCn1c(SCC(=O)Nc2cccc(C)n2)nc2c1c(=O)n(C)c(=O)n2C	0%	8	5	11
CCN(CC)C(=O)Oc1ccc(Cl)c2cccnc12	0%	-6	-12	-7
Cc1nc(C(=O)NCc2ccccc2)sc1C1(C)CC(c2ccccc2)=NO1 (centres undefined)	-1%	-50*	-18	21
O=C(Nc1ccc(Cl)cc1)c1ccc(CN2CCc3ccccc3C2)cc1	0%	-16	-22	-26
COc1cccc(C(c2sc3nc(-c4ccco4)nn3c2O)N2CCC(O)CC2)c1 (centres undefined)	.	.	5	.
